Reference: the supplement of paper PMC3334620
Over roughly 33,000 sequences, “E-score (-0.5 to 0.5)” has its median near -0.0034; the highest 2% begin near 0.25. What follows is part of a selection rich in the highest values, with near analogues and random picks from the rest.

Each sequence was assayed against T1, Yap3 (UniProt P38749) (assay: PBM E-score (8-mer binding enrichment) (E-score (-0.5 to 0.5)); higher = stronger / more preferred TF binding). Conditions: protein concentration: 100 nM; construct: GST-full length.
T1 sequence: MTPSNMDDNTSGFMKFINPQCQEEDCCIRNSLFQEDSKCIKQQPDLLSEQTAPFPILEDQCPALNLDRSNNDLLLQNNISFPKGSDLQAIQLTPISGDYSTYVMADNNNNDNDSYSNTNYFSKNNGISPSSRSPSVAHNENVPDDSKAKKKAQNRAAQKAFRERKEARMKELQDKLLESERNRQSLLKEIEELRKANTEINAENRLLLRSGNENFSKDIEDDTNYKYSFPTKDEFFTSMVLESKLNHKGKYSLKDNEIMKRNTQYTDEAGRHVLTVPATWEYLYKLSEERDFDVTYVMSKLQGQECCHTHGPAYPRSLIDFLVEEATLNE
Description: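 Universal 'all 10-mer' protein binding microarrays (Agilent AMADID 015681) probed with GST-tagged S. cerevisiae TFs (full-length or DBD) made by in vitro transcription/translation (PURExpress), about 100-200 nM. Bound TF was detected with fluorescent anti-GST. Each ungapped 8-mer (which stands for itself and its reverse complement) is scored by the PBM enrichment score (E-score), a modified Wilcoxon-Mann-Whitney statistic from -0.5 to +0.5, computed with the Universal PBM Analysis Suite. Scale: above 0.35 generally sequence-specific binding.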

Sequence | PBM E-score
AGTAATCA | 0.117
AGTAAATA | 0.26
AGTCATGG | 0.0946
AGACATCC | -0.152
GTACGTAA | 0.312
ATTTTTTG | 0.226
AAACGAGT | 0.217
ATTGTCTG | 0.11
GGATTGCC | -0.116
AAACGGGA | 0.12
CATAATTA | 0.316
ACGCGAGT | 0.087
AATTTGCG | 0.0563
ACCAATAG | -0.0827
CAGAATCA | 0.0924
GTACAGGA | 0.0424
GGACGTAA | -0.0155
ACCAGGTG | -0.245
TGTACCAA | 0.0503
ACGTAATA | 0.44
AAATATTA | 0.349
AGAGAGGA | -0.261
GACACCGA | -0.136
AGAAATTA | 0.202
ACAAATTA | 0.242

Sequence | PBM E-score
CGATTAGC | -0.102
AAGAGAGG | -0.163
AATATAAC | 0.247
TCATTCGA | 0.195
AGAGGTAC | -0.248
AATTTAAT | 0.261
TAAAATAA | 0.0792
TAACCCGA | -0.0757
GTGATCGA | 0.282
AATGTAAT | 0.253
CATCGCGA | 0.112
AACATAAC | 0.269
AGTAGATA | 0.273
ACCATATA | 0.285
ATACGTAG | 0.0583
AAGTATGA | 0.0367
GCAATTAA | 0.112
AAGTATCA | 0.052
GTTATTGA | 0.117
GGAAAGAA | 0.0609
AGAAGATC | -0.0464
ATAATATG | 0.307
CCGCGGCA | 0.135
GAATGATA | 0.295
ATTTTCAC | 0.174

Sequence | PBM E-score
GGCCCCCC | -0.461
CCCCATCC | -0.233
CCTAAATA | -0.122
ATAATGTC | 0.195
AGATTACC | 0.155
AATCGAAC | 0.107
ACGCGTTA | 0.0763
CCTAGTCA | 0.0001
ACCTAATC | 0.245
AATCCGGC | 0.0559
AACGAACG | -0.00775
AATATAAT | 0.179
GCGGCCTA | -0.0845
GCATTCAA | 0.0939
GACATACA | 0.256
ACGCACGA | 0.131
GTTCACGA | 0.0641
TAATATAA | 0.344
CCATTACA | 0.272
AACGAGGA | 0.0742
CCTGTAAA | -0.0789
ACTTATTC | 0.162
GGCCTTAC | -0.144
CAATAATA | 0.237
CTTGTTAA | 0.022

Sequence | PBM E-score
CTTACTAC | 0.211
ACTGCCAG | -0.0114
GTCAGTTA | 0.113
ATTACAAT | 0.125
CTGACGTA | 0.0592
ATTAGATG | 0.261
GTTGTTCA | -0.0828
CAGTAAGC | 0.0593
CAAGTATA | -0.0229
AAATTTCC | 0.125
AGAAAGAA | 0.0357
CGACCCAC | -0.219
CGCGACAA | 0.272
AGTATAAA | 0.304
TGGTAGAA | -0.0125
AATATGGC | 0.0119
CTGTATAA | 0.13
CATCCTTA | -0.00117
ATATCAAT | 0.268
AATGAGAG | -0.0586
GTTACTGA | 0.106
TAAATTTA | 0.26
CATAATTC | 0.23
AAATCCAG | 0.249
TCCGCAAA | 0.0357

Sequence | PBM E-score
CCAGCAAA | 0.0803
GGCGACAA | -0.181
CTATACAA | 0.189
ACATCGAT | 0.0921
ACAGAAAC | 0.285
ATGTAAGA | 0.277
GGCTGGGA | -0.103
CGATGGGC | -0.18
TACAGTAA | 0.183
CAAGCTAA | -0.0766
CCTGATTA | 0.18
ATAAAAAA | 0.187
ATCGACAT | 0.0988
ATCTATCC | 0.00162
ACAATCCG | 0.116
ATTGTTCA | 0.159
AGCGATTA | 0.00413
ATAAAATC | 0.207
TATAATGA | 0.136
AACGCGCT | -0.012
ATCACGTA | 0.311
CAAATTTA | 0.203
TAGTTCCA | 0.14
GCATAAGA | 0.0573
CCTTATTA | 0.33

Sequence | PBM E-score
ATTCCTTG | -0.113
GACTCATC | -0.108
AATAGCTA | 0.0193
TAAATATA | 0.297
ACTAAGAA | 0.205
AATATATC | 0.157
ATAAAAGG | -0.011
AGCACACT | 0.0288
GAGGCCAC | -0.223
CACGCTAA | 0.0663
AGGGGTTG | -0.134
CCAGTTCG | -0.114
AACTAGGT | 0.154
GGCGAAAC | 0.0862
GTTAAATA | 0.178
AACCTTCG | 0.0416
CACAGTAA | 0.265
GGAAATTA | 0.332
CCTAATCC | 0.0254
CCCACGTC | -0.122
CGACTACA | 0.0886
ACTCCAAT | 0.0453
ATACGTTA | 0.0384
AGCTACTA | 0.0917
GACATTCC | -0.186

Sequence | PBM E-score
AATTAGAT | 0.245
CGGTTACC | -0.159
GCCCGTAC | -0.155
ATTAGTGG | 0.243
CATGATTA | 0.28
AAAATGGG | -0.0559
CAAGGGAC | -0.0565
CGGATGAA | 0.265
CGAATTTA | 0.136
CGGCGTAC | -0.15
CGGCATTA | 0.21
AGTGGTTA | 0.142
ATCTCTCA | 0.15
TCAAACCA | 0.165
AAATATCA | 0.187
ATGCCGTC | -0.0725
ATATAATG | 0.2
AGTAATTC | 0.235
AATTACTG | 0.218
CGATATTA | 0.358
ACAATTTA | 0.193
CACCAGAG | -0.215
CGTATTTA | 0.313
ATACAGGG | 0.14
